Data taken from PubChem BioAssay AID463193 (University of Pittsburgh Molecular Library Screening Center, 2010).
About 1,900 (1%) of roughly 190,000 compounds were called active.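 Rule for the calls: active = percentage of spot-positive cells more than 3 SD above its plate mean, without a fluorescence outlier flag or 80% toxicity; inconclusive = no clear call, values can overlap the other calls; inactive = the rest.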 Many of the other results were omitted from the sample, so actives are more common in it than they were.

Experiment: autophagy modulators in MEF cells, primary screen, imaging, high-content, MEF GFP-LC3 (AID 463193);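 for % cells with GFP-LC3 spots: spot-positive cell cutoff set from DMSO-treated cells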;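 for toxicity: cell loss after 18 h compound exposure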
Conditions: MEF GFP-LC3 puncta imaging, at 10 µM; % cells with GFP-LC3 spots: stronger effect = higher value; toxicity: measured here: cell loss, nuclei count

SMILES | % cells with GFP-LC3 spots | toxicity [%]
CCn1c(=O)cc(OCC(=O)NCCCN2CCN(c3cccc(Cl)c3)CC2)c2ccccc21 | 14.4% (active) | 23.1
CCOc1ccccc1NC(=O)c1cccnc1 | 1.43% (inactive) | 1.42
Cc1nc(Nc2ccc3c(c2)OCCO3)c2nnn(Cc3ccccc3Cl)c2n1 | 8.6% (inactive) | 4.03
C=CCNC(=O)CCCC(=O)NCC=C | 17.9% (active) | 1.29
CCCCCC1CCC(c2nnc(SCC(C)=O)o2)CC1 (centres undefined) | 10.7% (active) | -6.19
CC(C)C(=O)Nc1c(O)c2ccccc2[nH]c1=O | 0.457% (inactive) | 5.73
CC1CC2=C(CC1/C=N/NC(N)=S)C(C)(C)CCC2 (centres undefined) | 39.4% (active) | 20
COc1ccc(-n2ncc3c(N4CCCc5ccccc54)ncnc32)cc1 | 7.91% (inactive) | 7.86
O=Cc1cn(Cc2ccccc2)nc1-c1cccnc1 | 0.945% (inactive) | 1.14
Cc1ccc(Cl)cc1N1CCN(C(=O)c2cccc3c(=O)c(C)c(-c4ccccc4)oc23)CC1 | 3.68% (inactive) | 9.69
CCN1C(=O)/C(=C2/Sc3ccc(OC)cc3N2C)SC1=Nc1ccc(C)cc1 | 24.8% (active) | -15
C=CCNc1nc(Nc2ccc(Cl)cc2)nc(OC)n1 | 0.706% (inactive) | 0.881
CCOc1ncccc1C(=O)N(C)CC(=O)Nc1ccc(F)cc1 | 5.93% (inactive) | -12.3
CCOCCCNC(=O)C(NC(=O)c1ccc(=O)[nH]c1)c1ccc(C)cc1 (centres undefined) | 3.93% (inactive) | -0.266
COc1ccc(N2CCN(C(=O)CNS(=O)(=O)c3ccc(C)c(C)c3)CC2)cc1 | 0.151% (inactive) | -10.1
CNS(=O)(=O)c1ccc(NC(=O)C2CC(=O)N(c3ccc(Cl)cc3)C2)cc1 (centres undefined) | 8.63% (inactive) | -13.2
CC(C)NC(=O)NCCCCCCS(C)=O (centres undefined) | 22.5% (inactive) | 23.6
COc1ccccc1Nc1ncnc2c1oc1ccccc12 | 5.61% (inactive) | 1.55
CCC(C)NC(=O)/C=C/c1ccc(S(=O)(=O)NCc2ccco2)cc1 (centres undefined) | 13.9% (inactive) | -4.92
CCCCS(=O)c1snnc1C (centres undefined) | 3.68% (inactive) | 1.95
COc1ccc(NC(=O)CN(C)CC(=O)Nc2cccc(C(F)(F)F)c2)cc1 | 2.37% (inactive) | 1.34

SMILES | % cells with GFP-LC3 spots | toxicity [%]
Cn1c(SCC(=O)N2CCCc3ccccc32)nc2ccccc2c1=O | 11.1% (active) | 28.2
Oc1ccc(-c2csc(Nc3cccnc3)n2)cc1 | 7.75% (inactive) | -0.924
CCOc1cc(NC(=O)c2cnccn2)c(OCC)cc1NC(=O)c1ccc(C)cc1 | 16.1% (active) | -0.236
CC(=O)NC1=NN(C(C)=O)C(C)(c2ccc(C)cc2)S1 (centres undefined) | 4% (inactive) | -6.62
O=C(Cc1cccc2ccccc12)Nc1ccc2oc(-c3ccccc3)nc2c1 | 7.49% (inactive) | 12.1
CCOC(=O)CSc1nc2c(sc(=S)n2CCc2ccccc2)c(=O)n1Cc1ccco1 | 25.9% (inactive) | 36.2
N#C/C(=C(/O)Cc1cccc2ccccc12)c1nc2ccccc2s1 | 0.484% (inactive) | -0.84
COc1ccc(OC)c(NC(=S)N2CCc3ccccc3C2)c1 | 1.08% (inactive) | -17.2
COCCN(Cc1nc(-c2ccc(C(F)(F)F)cc2)no1)C(C)C | 9.15% (inactive) | 9.9
Cc1ccccc1OCC(=O)Nc1nc(C)c(C(=O)N(C)C)s1 | 28.3% (inactive) | -9.79
O=C(CSc1nnc(-c2ccncc2)n1-c1ccc(Cl)cc1)Nc1ccc(C(=O)O)cc1 | 1.88% (inactive) | -0.961
Cc1cccc(OCCNC(=S)NC(=O)c2cccnc2)c1 | 4.78% (inactive) | 1.96
CSc1nc2ccccc2cc1/C=C(\C#N)c1ccc(Cl)cc1Cl | 26.9% (active) | 3.92
CCCCN1C(=O)/C(=C/C=C2/C=Cc3ccccc3N2CC)SC1=S | 36.6% (active) | 17.1
O=C(NNC(=O)c1cc2c(s1)CCCC2)c1ccccc1 | 9.94% (inactive) | -13.8
Cc1ccc(-n2cc(CN(C)Cc3nccn3C)c(-c3cccc(C)c3)n2)cc1 | 1% (inactive) | -0.155
COc1ccc(OC)c(NC(=O)CN2CCN(C(=O)c3ccco3)CC2)c1 | 0.967% (inactive) | 2.86
CCc1cccc(NC(=O)CCC(=O)O)c1 | 4.04% (inactive) | 8.61
O=C(Nc1ccccc1C(=O)N1CCCCCC1)c1ccccc1Cl | 43.8% (active) | -8.81
Cc1cc(C)c2c(n1)nn1c(-n3ccnc3)cc(C)nc21 | 2.18% (inactive) | 8.53
CCOC(=O)N1CC=C2C(C#N)=C(N)C(C#N)(C#N)[C@H](c3cccs3)[C@H]2C1 | 11.3% (inactive) | -6.29
